Assay results: PubChem BioAssay (Tox21)
“And” between values parts separate entries of the source, which are not always exact repeats. Equal values may be shown once. Results filed as inconclusive are left out. A call without a number means that no potency is given here. More than one record can exist for a structure, and the calls need not agree. The source made the active and inactive calls. Unless noted, calls come from the whole dose curve; as a rule, active = well fitted curve in the direction sought with a large enough effect in the repeat runs; inconclusive = weak or mixed curves; inactive = no such curve, though single readings can be large; an effect the other way counts as inactive or inconclusive.

Experiments:
[1] = qHTS assay to identify small molecule agonists of the androgen receptor (AR) signaling pathway in the presence of an antagonist - cell viability counter screen (AID 1259379); note: nearly all actives have a fitted effect of over 25% in size; note: potency is the fitted concentration of half-maximal effect
Method in brief: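 A CellTiter-Fluor read-out measured viability of MDA-kb2 reporter cells (MMTV promoter with AR and GR response elements). Treatment: nilutamide 3.0uM final with compounds at 15 concentrations, 16 hr, 37C, 0% CO2.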

[2] = qHTS assay to identify small molecule agonists of the estrogen receptor beta (ER-beta) signaling pathway - cell viability counter screen (AID 1259380); note: nearly all actives have a fitted effect of over 30% in size; note: potency is the fitted concentration of half-maximal effect
Method in brief: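 Cells used were ER-beta-UAS-bla HEK293T in medium with 2% charcoal-stripped FBS. They were treated for 16 hr at 37C. Viability came from CellTiter-Glo luminescence.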

[3] = qHTS assay to identify small molecule antagonists of the estrogen receptor beta (ER-beta) signaling pathway - cell viability counter screen (AID 1259382); note: nearly all actives have a fitted effect of over 55% in size; note: potency is the fitted concentration of half-maximal effect
Method in brief: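 Agonist-stimulated (1nM E2) ER-beta-UAS-bla HEK293T cells are incubated with library compounds for 16 hr at 37C. Cell viability is then assessed in the reporter-assay wells by adding CellTiter-Glo and reading luminescence after 30 min.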

[4] = target: Estrogen receptor (Homo sapiens) (UniProt P03372); assay: qHTS assay to identify small molecule agonists of the estrogen receptor alpha (ER-alpha) signaling pathway in the presence of an antagonist (AID 1259383; calls by dose curve; note: top concentration of the series differs between compounds; nearly all actives have a fitted effect of over 15% in size)
Method in brief: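 Using VM7Luc4E2 cells seeded 24hr before treatment, antagonist ICI-182,780 (10.0nM final) was added, followed by compounds at 15 concentrations. Plates incubated 22hr; ONE-Glo luminescence quantified reporter activity.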

[5] = qHTS assay to identify small molecule agonists or antagonists of the thyroid stimulating hormone receptor (TSHR) signaling pathway - wild type cell line counter screen (AID 1259384; calls by dose curve)
Method in brief: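 Wild-type Hek293 cells, 800/well, 18 h at 37C, then compound with Ro20-1724 for 30 min RT. cAMP by HTRF (cAMP-d2/anti-cAMP cryptate), 1 h RT, fluorescence read. 15 concentrations, triplicates.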

[6] = target: Thyrotropin receptor (Homo sapiens) (UniProt P16473); assay: qHTS assay to identify small molecule antagonists of the thyroid stimulating hormone receptor (TSHR) signaling pathway (AID 1259385; calls by dose curve; note: nearly all actives have a fitted effect of over 20% in size; note: potency is the fitted concentration of half-maximal effect)
Method in brief: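 TSHR-HEK293 cells (800/well) plated 18 h, then compounds with Ro20-1724 and TSH at 1.5 ng/mL final, 30 min at room temperature. cAMP quantified by HTRF (cAMP-d2/anti-cAMP-cryptate, 1 h); 15 concentrations in triplicate.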

[7] = qHTS assay to identify small molecule agonists of the estrogen receptor alpha (ER-alpha) signaling pathway in the presence of an antagonist - cell viability counter screen (AID 1259386);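 note: cells exposed to compounds for 22 h at 37 °C before the viability read; nearly all actives have a fitted effect of over 30% in size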; note: potency is the fitted concentration of half-maximal effect
Method in brief: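 ICI-182,780 at 10.0nM final accompanies the compound titration (15 concentrations, 22hr, 37C) on VM7Luc4E2 cells. The CellTiter-Fluor fluorescence readout runs in the same wells as the luciferase assay.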

[8] = target: Progesterone receptor (Homo sapiens) (UniProt P06401); assay: qHTS assay to identify small molecule agonists of the progesterone receptor (PR) signaling pathway (AID 1346784; calls by dose curve; note: nearly all actives have a fitted effect of over 30% in size; note: potency is the fitted concentration of half-maximal effect)
Method in brief: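 Beta-lactamase reporter read-out: after 16 hr compound treatment at 37C and a further 2 hr at room temperature with LiveBLAzer B/G FRET substrate, fluorescence was measured in PR-UAS-bla HEK 293T cells grown in 2% charcoal-stripped serum.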

[9] = target: Progesterone receptor (Homo sapiens) (UniProt P06401); assay: qHTS assay to identify small molecule antagonists of the progesterone receptor (PR) signaling pathway (AID 1346795; active = well fitted inhibition curve with a large enough effect in the signal ratio in the repeat runs, not every such curve was filed as active; the % refers to the signal ratio; note: potency is the fitted concentration of half-maximal effect)
Method in brief: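 Read-out is fluorescence from the LiveBLAzer B/G FRET substrate, cleaved by a UAS-controlled beta-lactamase in PR-UAS-bla HEK293T cells after 16 hr exposure to compound plus 1 nM promegestone (final), followed by 2 hr at room temperature.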

[10] = qHTS assay to identify small molecule antagonists of the TGF-beta/Smad signaling pathway - cell viability counter screen (AID 1346824); note: nearly all actives have a fitted effect of over 50% in size
Method in brief: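 SBE-bla HEK 293T cells, incubated overnight, then compound plus 0.25 ng/mL TGF-beta1 (stock added) for 5 hr at 37 C. Viability was read in the same wells by CellTiter-Glo luminescence after 30 min at room temperature.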

[11] = qHTS assay to identify small molecule antagonists of the sonic hedgehog signaling (Shh) pathway (AID 1259369; calls by dose curve; note: nearly all actives have a fitted effect of over 45% in size; note: potency is the fitted concentration of half-maximal effect)
Method in brief: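 Conditioned medium drives Shh signalling in 3T3Gli1-Luc cells; compounds in DMSO co-applied, 24hr at 37 C, then luciferase luminescence.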

[12] = qHTS assay to identify small molecule antagonists of the progesterone receptor (PR) signaling pathway - cell viability counter screen (AID 1346798); note: nearly all actives have a fitted effect of over 50% in size; note: potency is the fitted concentration of half-maximal effect
Method in brief: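 HEK293T PR-UAS-bla, 2% charcoal-stripped FBS; 4 hr pre-plate; cpd + R5020, 16 h 37C; LiveBLAzer read first; then CellTiter-Glo 30 min RT, luminescence.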

[13] = qHTS assay to identify small molecule agonists of the progesterone receptor (PR) signaling pathway - cell viability counter screen (AID 1346799; calls by dose curve; note: nearly all actives have a fitted effect of over 45% in size)
Method in brief: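 Luminescence from CellTiter-Glo, added after the beta-lactamase FRET read in the same wells, gave cytotoxicity in PR-UAS-bla HEK293T cells treated with compounds for 16 hr at 37C.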

[14] = qHTS assay to identify small molecule agonists of the TGF-beta/Smad signaling pathway - cell viability counter screen (AID 1346829); note: top concentration of the series differs between compounds; nearly all actives have a fitted effect of over 45% in size
Method in brief: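 Luminescence from CellTiter-Glo, read after a 30 min room-temperature incubation, gives cell viability of SBE-bla HEK 293T cells treated 5 hr with compounds at 37 C.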

[15] = qHTS assay to identify small molecule agonists of the TGF-beta/Smad signaling pathway (AID 1346859; active = well fitted activation curve with a large enough effect in the signal ratio in the repeat runs, not every such curve was filed as active; the % refers to the signal ratio; note: series mostly up to about 77 µM)
Method in brief: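 SBE-bla HEK 293T, 4,000 cells/well, plated o/n; cpd in DMSO, 5 hr, 37 C/5% CO2; B/G FRET substrate 2 hr RT; ex 405, em 460/530 nm.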

[16] = target: Thyrotropin-releasing hormone receptor (Homo sapiens) (UniProt P34981); assay: qHTS assay to identify small molecule agonists of the thyrotropin-releasing hormone receptor (TRHR) signaling pathway (AID 1346891; calls by dose curve; note: potency is the fitted concentration of half-maximal effect; for activation: series mostly up to about 58 µM)
Method in brief: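 Intracellular calcium rise, read as fluorescence every second for 3 min, served as the agonist signal in dye-loaded HEK293 cells expressing TRHR; each compound ran at 15 concentrations in triplicate.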

[17] = target: Thyrotropin-releasing hormone receptor (Homo sapiens) (UniProt P34981); assay: qHTS assay to identify small molecule antagonists of the thyrotropin-releasing hormone receptor (TRHR) signaling pathway (AID 1346877; active = well fitted inhibition curve with a large enough effect in the repeat runs, not every such curve was filed as active; note: series mostly up to about 51 µM)
Method in brief: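 Screening used HEK293 cells engineered with TRHR, with a brief 5 min room-temperature compound exposure preceding addition of TRH to 1 nM. The read-out was kinetic calcium-dye fluorescence, concentration-response from 15 doses in triplicate.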

[18] = target: Estrogen receptor beta (Homo sapiens) (UniProt Q92731); assay: qHTS assay to identify small molecule agonists of the estrogen receptor beta (ER-beta) signaling pathway (AID 1259377; active = well fitted activation curve with a large enough effect in the signal ratio in the repeat runs, not every such curve was filed as active; the % refers to the signal ratio)
Method in brief: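 HEK293T ER-beta-UAS-bla; 2% charcoal-stripped FBS; cells pre-incubated 6 hr, compound 16 hr, 37C/5% CO2; LiveBLAzer B/G FRET substrate 2 h RT; fluorescence intensity read.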

[19] = target: Estrogen receptor beta (Homo sapiens) (UniProt Q92731); assay: qHTS assay to identify small molecule antagonists of the estrogen receptor beta (ER-beta) signaling pathway (AID 1259378; active = well fitted inhibition curve with a large enough effect in the signal ratio in the repeat runs, not every such curve was filed as active; the % refers to the signal ratio; note: potency is the fitted concentration of half-maximal effect)
Method in brief: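 ER-beta-UAS-bla HEK293T cells in 2% charcoal-stripped FBS medium treated with compound plus 1nM final 17-beta-estradiol for 16 hr at 37C. Beta-lactamase reporter read by FRET substrate fluorescence after 2 hours at room temperature.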

Sequence of Progesterone receptor (Homo sapiens) (P06401 whole entry, looked up): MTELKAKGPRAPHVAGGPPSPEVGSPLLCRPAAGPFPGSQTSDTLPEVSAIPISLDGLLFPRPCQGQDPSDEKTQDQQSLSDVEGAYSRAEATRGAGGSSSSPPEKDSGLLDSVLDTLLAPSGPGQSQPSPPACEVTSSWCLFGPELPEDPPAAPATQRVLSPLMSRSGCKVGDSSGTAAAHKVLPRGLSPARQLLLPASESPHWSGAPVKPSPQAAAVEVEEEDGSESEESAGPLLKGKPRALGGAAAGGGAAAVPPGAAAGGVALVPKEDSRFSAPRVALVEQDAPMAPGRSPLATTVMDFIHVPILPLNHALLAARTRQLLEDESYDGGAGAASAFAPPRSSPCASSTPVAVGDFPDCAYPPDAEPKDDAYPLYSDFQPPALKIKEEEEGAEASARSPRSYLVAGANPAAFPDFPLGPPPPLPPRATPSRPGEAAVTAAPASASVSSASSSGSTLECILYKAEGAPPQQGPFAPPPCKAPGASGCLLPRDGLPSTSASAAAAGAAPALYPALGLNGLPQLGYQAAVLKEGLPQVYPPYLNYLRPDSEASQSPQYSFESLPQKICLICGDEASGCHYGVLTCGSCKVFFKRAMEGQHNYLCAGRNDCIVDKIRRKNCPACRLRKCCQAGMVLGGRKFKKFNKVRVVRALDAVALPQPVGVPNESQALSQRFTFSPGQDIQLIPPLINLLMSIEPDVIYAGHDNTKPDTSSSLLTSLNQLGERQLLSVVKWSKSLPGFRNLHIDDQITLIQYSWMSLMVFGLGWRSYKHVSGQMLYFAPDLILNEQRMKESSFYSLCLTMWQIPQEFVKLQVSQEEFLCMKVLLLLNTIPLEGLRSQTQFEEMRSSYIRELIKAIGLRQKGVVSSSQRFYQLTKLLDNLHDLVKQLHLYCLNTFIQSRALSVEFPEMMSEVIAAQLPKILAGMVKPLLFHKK
Sequence of Thyrotropin-releasing hormone receptor (Homo sapiens) (P34981 whole entry, looked up): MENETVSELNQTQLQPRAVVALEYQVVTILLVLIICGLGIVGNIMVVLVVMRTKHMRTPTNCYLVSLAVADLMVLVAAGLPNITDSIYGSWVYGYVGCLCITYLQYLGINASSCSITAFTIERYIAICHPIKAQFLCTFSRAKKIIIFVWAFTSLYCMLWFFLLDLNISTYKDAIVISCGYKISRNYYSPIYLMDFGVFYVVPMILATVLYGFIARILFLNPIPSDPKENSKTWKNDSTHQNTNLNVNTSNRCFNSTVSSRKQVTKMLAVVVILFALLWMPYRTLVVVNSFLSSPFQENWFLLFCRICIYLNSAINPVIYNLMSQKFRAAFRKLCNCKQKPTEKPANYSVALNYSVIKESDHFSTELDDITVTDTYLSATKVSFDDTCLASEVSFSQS
Sequence of Estrogen receptor beta (Homo sapiens) (Q92731 whole entry, looked up): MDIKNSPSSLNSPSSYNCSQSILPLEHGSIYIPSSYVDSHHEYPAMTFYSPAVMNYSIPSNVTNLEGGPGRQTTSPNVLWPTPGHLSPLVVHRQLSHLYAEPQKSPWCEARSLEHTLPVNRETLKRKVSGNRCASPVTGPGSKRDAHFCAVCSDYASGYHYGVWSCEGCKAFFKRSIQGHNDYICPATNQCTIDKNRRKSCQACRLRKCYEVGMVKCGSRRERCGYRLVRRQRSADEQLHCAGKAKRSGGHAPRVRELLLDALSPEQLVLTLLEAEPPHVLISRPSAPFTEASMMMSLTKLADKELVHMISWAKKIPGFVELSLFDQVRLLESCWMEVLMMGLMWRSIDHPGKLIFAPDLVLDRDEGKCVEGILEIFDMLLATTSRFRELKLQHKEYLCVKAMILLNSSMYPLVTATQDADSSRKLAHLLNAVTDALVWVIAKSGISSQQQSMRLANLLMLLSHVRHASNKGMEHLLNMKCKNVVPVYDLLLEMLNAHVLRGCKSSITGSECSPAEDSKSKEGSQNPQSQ
Sequence of Thyrotropin receptor (Homo sapiens) (P16473 whole entry, looked up): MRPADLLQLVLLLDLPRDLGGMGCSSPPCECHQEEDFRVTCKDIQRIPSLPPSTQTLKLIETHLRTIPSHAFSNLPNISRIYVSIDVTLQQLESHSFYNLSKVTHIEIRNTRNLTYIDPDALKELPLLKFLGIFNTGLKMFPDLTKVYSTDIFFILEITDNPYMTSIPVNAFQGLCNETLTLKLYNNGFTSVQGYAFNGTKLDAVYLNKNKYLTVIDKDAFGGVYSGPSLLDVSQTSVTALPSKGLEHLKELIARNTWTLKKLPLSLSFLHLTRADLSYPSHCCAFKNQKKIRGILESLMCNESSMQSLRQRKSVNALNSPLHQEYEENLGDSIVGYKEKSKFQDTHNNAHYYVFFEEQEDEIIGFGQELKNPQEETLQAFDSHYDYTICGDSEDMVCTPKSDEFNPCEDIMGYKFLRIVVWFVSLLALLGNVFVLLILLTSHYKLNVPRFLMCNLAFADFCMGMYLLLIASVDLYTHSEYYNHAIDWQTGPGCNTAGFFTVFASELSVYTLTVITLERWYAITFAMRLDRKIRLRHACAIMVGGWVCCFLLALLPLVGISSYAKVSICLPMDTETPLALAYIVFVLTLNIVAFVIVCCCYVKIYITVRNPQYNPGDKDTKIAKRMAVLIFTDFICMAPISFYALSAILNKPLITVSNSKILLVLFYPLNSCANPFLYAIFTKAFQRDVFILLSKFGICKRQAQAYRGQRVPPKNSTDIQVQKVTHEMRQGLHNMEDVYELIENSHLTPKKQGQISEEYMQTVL
Sequence of Estrogen receptor (Homo sapiens) (P03372 whole entry, looked up): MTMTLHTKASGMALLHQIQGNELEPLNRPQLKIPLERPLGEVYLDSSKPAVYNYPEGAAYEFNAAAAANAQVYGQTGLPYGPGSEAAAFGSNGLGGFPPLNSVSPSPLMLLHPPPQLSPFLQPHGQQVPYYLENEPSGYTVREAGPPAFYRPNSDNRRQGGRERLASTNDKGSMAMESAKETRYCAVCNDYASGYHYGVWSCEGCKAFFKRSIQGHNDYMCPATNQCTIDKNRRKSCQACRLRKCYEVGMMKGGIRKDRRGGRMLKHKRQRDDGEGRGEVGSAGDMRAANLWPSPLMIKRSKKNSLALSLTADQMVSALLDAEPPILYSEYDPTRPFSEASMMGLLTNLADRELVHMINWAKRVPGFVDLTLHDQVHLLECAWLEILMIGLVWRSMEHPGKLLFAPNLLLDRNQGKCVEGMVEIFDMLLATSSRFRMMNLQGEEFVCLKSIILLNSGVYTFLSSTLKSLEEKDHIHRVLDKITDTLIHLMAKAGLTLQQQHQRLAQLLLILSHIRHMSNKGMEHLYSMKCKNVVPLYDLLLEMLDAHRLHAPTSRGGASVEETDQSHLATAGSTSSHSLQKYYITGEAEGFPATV

Compound	Potency [1]	Potency [2]	Potency [3]	Potency [4]	Potency [5]	Potency [6]	Potency [7]	Potency [8]	Potency [9]	Potency [10]	Potency [11]	Potency [12]	Potency [13]	Potency [14]	outcome [15]	Potency [16]	Potency [17]	Potency [18]	Potency [19]
CC(=O)O[C@]1(C(C)=O)CC[C@H]2[C@@H]3C=C(C)C4=CC(=O)CC[C@]4(C)[C@H]3CC[C@@]21C	inactive	inactive	inactive	inactive	inactive	inactive	inactive	0.0039 µM (active)	inactive	inactive									
CCCCCCOCCOCCO	inactive	inactive	inactive		inactive	inactive	inactive	inactive	inactive	inactive	inactive	inactive	inactive	inactive	inactive				
O=C(O)c1ccc(O)cc1	inactive	inactive	inactive		inactive	inactive	inactive	inactive	inactive	inactive	inactive	inactive	inactive		inactive	inactive			
Cc1ccc(S(=O)(=O)NCl)cc1	inactive	inactive	inactive	inactive		inactive	inactive	inactive	inactive	inactive	inactive	inactive	inactive		inactive				
O=C(O)c1cc(=O)[nH]c(=O)[nH]1	inactive	inactive	inactive	inactive		inactive	inactive	inactive	inactive	inactive	inactive and 13.3 µM (active)		inactive	inactive	inactive				
C=CN1CCCC1=O	inactive	inactive	inactive	inactive			inactive	inactive	inactive	inactive	inactive	inactive	inactive	inactive	inactive	inactive			
CC1(C)OC(=O)NC1=O	inactive	inactive	inactive			inactive	inactive	inactive	inactive	inactive	inactive	inactive	inactive		inactive				
Oc1c(Cl)ccc(Cl)c1Cl	inactive		inactive	inactive			inactive		inactive	inactive	inactive	inactive	inactive		inactive	inactive			
COCCOCCOCCO	inactive	inactive	inactive		inactive	inactive	inactive	inactive		inactive	inactive	inactive	inactive		inactive	inactive			
Cc1ccc(C)c(O)c1	inactive	inactive	inactive			inactive	inactive	inactive	inactive	inactive	inactive	inactive	inactive	inactive	inactive	inactive	inactive		
c1ccc2c(c1)ccc1cc3c(ccc4ccccc43)cc12	inactive	inactive	inactive	inactive			inactive	inactive	inactive	inactive	inactive	inactive	inactive	inactive	inactive	inactive	inactive		
[Na+]	inactive	inactive	inactive	inactive			inactive	inactive	inactive	inactive	inactive	inactive	inactive		inactive				
Cc1cccc(Nc2ccccc2C(=O)O)c1C	inactive	inactive	inactive				inactive	inactive		inactive	inactive	inactive	inactive	inactive	inactive	inactive			
CC(C)(C)c1cccc(C(C)(C)C)c1O	inactive	inactive	inactive	inactive	inactive	inactive	inactive	inactive	inactive	inactive		inactive		inactive	inactive				
CCCOCCO	inactive	inactive	inactive			inactive	inactive	inactive	inactive	inactive	inactive	inactive	inactive	inactive	inactive	inactive	inactive		
O=C1OC2(c3ccccc31)c1cc(I)c(O)c(I)c1Oc1c2cc(I)c(O)c1I	10.6 µM (active) [middle of 4 runs]	inactive	inactive				13.3 µM (active) [middle of 4 runs]	inactive	inactive	inactive	inactive and 8.73 µM (active) and 20.9 µM (active)	inactive	inactive	inactive	inactive	19.7 µM (active) [middle of 4 runs]	inactive		
Nc1cc(Cl)c(N)c(Cl)c1	inactive	inactive	inactive	inactive			inactive	inactive	inactive	inactive		inactive	inactive	inactive	inactive	inactive	inactive		
CCCCCCCCCCC(CO)CCCCCCCC (configuration not stated)	inactive	inactive	inactive		inactive	inactive	inactive			inactive	inactive	inactive	inactive		inactive				
Cc1ccc(C(C)(C)C)cc1	inactive	inactive	inactive	inactive		inactive	inactive	inactive	inactive	inactive	inactive	inactive	inactive	inactive	inactive	inactive			
CC(C)(Oc1ccc(Cl)cc1)C(=O)O	inactive	inactive	inactive			inactive	inactive	inactive	inactive	inactive	inactive	inactive	inactive		inactive				
C=CCNCC=C	inactive	inactive	inactive	inactive			inactive	inactive	inactive	inactive	inactive	inactive	inactive	inactive	inactive	inactive	inactive		
CC(=O)[C@H]1CC[C@H]2[C@@H]3CC=C4C[C@@H](O)CC[C@]4(C)[C@H]3CC[C@]12C	inactive		inactive	inactive		inactive	inactive	4.85 µM (active)	inactive	inactive		inactive	inactive	inactive	inactive			inactive	1.88 µM (active)
OC[C@@H](O)[C@@H](O[C@@H]1O[C@H](CO)[C@H](O)[C@H](O)[C@H]1O)[C@H](O)[C@@H](O)CO	inactive	inactive	inactive	inactive		inactive	inactive			inactive	inactive	inactive	inactive	inactive	inactive				
C=C[C@H]1CN2CC[C@H]1C[C@H]2[C@H](O)c1ccnc2ccc(OC)cc12	inactive	inactive	inactive				inactive	inactive	inactive			inactive	inactive	inactive	inactive	inactive			
NC[C@H](O)c1ccc(O)c(O)c1	inactive	inactive	inactive				inactive	inactive	inactive	inactive	inactive	inactive	inactive	inactive	inactive				
C[C@]12CC[C@@H]3c4ccc(O)cc4CC[C@H]3[C@@H]1CC[C@@H]2O	inactive		inactive				inactive			inactive	3.06 µM (active) and 5.45 µM (active)				inactive	inactive			
C[C@]12CC[C@@H]3c4ccc(O)cc4CC[C@H]3[C@@H]1CC[C@H]2O	inactive					31.2 µM (active)	inactive	inactive		inactive	4.94 µM (active) and 4.86 µM (active)			inactive	inactive	inactive	inactive		
CC/C(=C(/CC)c1ccc(O)cc1)c1ccc(O)cc1	60.6 µM (active) and inactive	60.6 µM (active) and 61.1 µM (active)	60.6 µM (active) and inactive		inactive	inactive	inactive	inactive	12.2 µM (active)	inactive		60.6 µM (active)	inactive	inactive	inactive	inactive			
